Experiments:
Assay in all cases: log2 ratio of Biotin-Ahx-Ub-VS probe labelling (fragment/DMSO); higher = less target engagement (more negative = stronger competition), active = hit call of the paper (q ≤ 0.05, log2 ratio ≤ -1)
Settings in all cases: compound concentration: 200 uM; treatment time: 3 h
OTUD6B = target: T1, OTUD6B (UniProt Q8N6M0)
T1 sequence (whole entry): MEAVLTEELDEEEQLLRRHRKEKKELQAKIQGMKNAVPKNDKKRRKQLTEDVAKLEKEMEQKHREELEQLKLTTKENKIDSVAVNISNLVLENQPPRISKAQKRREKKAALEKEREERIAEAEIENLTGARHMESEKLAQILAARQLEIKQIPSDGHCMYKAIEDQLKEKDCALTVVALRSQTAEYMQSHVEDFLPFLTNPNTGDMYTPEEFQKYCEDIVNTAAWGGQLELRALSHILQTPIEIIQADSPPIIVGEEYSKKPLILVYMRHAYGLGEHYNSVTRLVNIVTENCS
Method in brief: (§1)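 The table lists average log2 ratios of fragment over vehicle, from an unpaired t-test on global-median-normalised Spectronaut label-free quantities. Proteins with ≥2 unique peptides were used. Samples were HEK293T lysate (495 µg) treated in triplicate with fragment at 200 µM or vehicle for 3 h, then with Biotin-Ahx-Ub-VS (0.5 µM final) for 1 h, with labelled DUBs NeutrAvidin-enriched and run by diaPASEF LC-MS/MS.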

OTUD7B = target: T2, OTUD7B (UniProt Q6GQQ9)
T2 sequence (whole entry): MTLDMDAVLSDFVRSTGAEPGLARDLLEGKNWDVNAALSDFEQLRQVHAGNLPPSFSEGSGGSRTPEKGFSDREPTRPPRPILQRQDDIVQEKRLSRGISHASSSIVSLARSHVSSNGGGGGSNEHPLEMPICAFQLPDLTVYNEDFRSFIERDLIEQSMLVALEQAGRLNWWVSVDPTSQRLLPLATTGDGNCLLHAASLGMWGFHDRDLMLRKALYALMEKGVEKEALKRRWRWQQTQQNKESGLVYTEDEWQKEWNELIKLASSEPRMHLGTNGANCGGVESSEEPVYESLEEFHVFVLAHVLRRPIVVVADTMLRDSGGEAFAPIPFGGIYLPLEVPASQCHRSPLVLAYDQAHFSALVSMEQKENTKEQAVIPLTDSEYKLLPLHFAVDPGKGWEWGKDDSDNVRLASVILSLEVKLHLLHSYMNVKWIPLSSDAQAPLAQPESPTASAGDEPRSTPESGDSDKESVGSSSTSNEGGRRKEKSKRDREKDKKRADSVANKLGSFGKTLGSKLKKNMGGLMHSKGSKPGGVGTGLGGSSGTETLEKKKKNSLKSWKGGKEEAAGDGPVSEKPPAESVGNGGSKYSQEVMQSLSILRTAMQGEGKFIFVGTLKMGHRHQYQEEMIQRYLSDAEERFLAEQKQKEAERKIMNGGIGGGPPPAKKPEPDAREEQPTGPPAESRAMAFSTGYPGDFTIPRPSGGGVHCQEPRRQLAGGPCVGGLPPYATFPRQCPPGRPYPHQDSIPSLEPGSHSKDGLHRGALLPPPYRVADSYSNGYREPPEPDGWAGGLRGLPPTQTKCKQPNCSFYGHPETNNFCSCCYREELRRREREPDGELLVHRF
Method in brief: as §1

PRPF8 = PRPF8 (UniProt Q6P2Q9)
Method in brief: as §1

PSMD7 = target: T3, PSMD7 (UniProt P51665)
T3 sequence (whole entry): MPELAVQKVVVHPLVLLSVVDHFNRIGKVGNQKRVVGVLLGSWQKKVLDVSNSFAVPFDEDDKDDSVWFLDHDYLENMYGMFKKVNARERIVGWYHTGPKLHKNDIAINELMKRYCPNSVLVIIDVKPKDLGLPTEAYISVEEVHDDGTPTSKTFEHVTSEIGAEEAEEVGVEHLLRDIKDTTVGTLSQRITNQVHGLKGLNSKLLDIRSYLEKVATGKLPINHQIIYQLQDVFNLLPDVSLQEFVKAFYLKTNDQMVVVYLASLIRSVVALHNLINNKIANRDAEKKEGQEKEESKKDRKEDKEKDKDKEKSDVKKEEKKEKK
Method in brief: as §1

UCHL1 = UCHL1 (UniProt P09936)
Method in brief: as §1

UCHL3 = target: T4, UCHL3 (UniProt P15374)
T4 sequence (whole entry): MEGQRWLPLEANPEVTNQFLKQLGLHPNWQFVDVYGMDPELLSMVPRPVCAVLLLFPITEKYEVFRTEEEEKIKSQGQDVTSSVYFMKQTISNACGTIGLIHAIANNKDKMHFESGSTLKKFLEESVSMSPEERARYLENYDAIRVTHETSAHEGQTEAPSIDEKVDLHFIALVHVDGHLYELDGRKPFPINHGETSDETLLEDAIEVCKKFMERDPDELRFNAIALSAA
Method in brief: as §1

UCHL5 = target: T5, UCHL5 (UniProt Q9Y5K5)
T5 sequence (whole entry): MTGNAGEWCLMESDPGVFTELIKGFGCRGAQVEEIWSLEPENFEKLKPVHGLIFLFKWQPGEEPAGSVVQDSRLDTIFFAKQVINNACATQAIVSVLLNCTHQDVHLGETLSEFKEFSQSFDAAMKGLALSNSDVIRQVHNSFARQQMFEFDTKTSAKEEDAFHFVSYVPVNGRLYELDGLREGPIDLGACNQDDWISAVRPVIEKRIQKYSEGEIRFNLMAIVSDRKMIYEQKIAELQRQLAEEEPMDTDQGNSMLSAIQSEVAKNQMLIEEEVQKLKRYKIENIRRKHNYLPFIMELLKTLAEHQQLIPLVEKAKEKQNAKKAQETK
Method in brief: as §1

USP10 = USP10 (UniProt Q14694)
Method in brief: as §1

USP15 = target: T6, USP15 (UniProt Q9Y4E8)
T6 sequence (whole entry): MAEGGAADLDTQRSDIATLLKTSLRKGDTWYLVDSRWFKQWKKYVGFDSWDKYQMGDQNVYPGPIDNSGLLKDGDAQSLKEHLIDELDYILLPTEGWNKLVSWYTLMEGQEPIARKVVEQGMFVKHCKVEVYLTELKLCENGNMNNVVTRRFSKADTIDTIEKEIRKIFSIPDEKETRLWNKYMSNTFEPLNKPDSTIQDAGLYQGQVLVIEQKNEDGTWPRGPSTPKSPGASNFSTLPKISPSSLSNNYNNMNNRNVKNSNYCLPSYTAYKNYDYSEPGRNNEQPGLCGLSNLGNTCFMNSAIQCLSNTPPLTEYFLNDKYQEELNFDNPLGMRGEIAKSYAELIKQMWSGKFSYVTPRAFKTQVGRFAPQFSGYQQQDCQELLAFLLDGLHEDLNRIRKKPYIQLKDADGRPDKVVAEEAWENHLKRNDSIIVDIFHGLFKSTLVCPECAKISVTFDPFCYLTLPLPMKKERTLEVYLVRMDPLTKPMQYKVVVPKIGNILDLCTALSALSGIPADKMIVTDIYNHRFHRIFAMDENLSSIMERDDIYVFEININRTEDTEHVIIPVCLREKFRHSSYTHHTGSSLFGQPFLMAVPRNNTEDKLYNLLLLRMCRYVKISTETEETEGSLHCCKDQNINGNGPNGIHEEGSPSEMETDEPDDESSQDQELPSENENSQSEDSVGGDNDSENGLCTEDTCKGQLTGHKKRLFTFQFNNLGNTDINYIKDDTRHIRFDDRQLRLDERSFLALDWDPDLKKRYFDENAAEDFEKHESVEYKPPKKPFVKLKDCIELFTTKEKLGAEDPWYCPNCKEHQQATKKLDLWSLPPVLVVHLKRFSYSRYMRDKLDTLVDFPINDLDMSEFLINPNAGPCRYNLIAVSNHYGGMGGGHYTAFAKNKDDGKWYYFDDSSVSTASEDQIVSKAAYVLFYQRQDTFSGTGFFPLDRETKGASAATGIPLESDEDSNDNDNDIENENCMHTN
Method in brief: as §1

USP16 = USP16 (UniProt Q9Y5T5)
Method in brief: as §1

Measured: log2 ratio of Biotin-Ahx-Ub-VS probe labelling

Chain of UCHL1 (P09936 whole entry, looked up): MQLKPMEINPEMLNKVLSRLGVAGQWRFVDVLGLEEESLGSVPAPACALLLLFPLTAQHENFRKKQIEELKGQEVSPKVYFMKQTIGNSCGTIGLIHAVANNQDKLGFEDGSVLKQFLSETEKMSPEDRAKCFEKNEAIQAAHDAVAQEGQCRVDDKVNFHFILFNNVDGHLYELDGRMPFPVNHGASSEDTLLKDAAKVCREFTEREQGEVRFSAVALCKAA
Chain of USP10 (Q14694 whole entry): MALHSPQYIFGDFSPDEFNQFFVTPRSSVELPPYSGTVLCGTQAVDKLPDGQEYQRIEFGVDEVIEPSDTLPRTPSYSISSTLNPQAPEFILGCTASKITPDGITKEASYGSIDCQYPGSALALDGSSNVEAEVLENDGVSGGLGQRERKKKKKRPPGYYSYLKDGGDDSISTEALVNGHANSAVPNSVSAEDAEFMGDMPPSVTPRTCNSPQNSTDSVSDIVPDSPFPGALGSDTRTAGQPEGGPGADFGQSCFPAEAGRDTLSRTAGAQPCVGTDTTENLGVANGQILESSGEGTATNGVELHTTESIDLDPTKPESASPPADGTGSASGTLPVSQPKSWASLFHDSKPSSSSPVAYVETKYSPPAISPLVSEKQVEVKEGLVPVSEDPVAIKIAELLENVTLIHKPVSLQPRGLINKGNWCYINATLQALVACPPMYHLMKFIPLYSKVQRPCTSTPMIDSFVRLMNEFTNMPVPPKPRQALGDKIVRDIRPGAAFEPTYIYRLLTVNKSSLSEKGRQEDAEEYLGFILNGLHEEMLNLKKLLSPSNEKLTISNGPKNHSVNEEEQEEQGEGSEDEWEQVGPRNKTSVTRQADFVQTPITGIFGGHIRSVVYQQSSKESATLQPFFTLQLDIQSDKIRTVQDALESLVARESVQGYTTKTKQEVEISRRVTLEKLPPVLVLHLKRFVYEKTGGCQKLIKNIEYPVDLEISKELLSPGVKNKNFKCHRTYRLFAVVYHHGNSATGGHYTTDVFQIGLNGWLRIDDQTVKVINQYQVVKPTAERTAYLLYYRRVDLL
Chain of USP16 (Q9Y5T5 whole entry, looked up): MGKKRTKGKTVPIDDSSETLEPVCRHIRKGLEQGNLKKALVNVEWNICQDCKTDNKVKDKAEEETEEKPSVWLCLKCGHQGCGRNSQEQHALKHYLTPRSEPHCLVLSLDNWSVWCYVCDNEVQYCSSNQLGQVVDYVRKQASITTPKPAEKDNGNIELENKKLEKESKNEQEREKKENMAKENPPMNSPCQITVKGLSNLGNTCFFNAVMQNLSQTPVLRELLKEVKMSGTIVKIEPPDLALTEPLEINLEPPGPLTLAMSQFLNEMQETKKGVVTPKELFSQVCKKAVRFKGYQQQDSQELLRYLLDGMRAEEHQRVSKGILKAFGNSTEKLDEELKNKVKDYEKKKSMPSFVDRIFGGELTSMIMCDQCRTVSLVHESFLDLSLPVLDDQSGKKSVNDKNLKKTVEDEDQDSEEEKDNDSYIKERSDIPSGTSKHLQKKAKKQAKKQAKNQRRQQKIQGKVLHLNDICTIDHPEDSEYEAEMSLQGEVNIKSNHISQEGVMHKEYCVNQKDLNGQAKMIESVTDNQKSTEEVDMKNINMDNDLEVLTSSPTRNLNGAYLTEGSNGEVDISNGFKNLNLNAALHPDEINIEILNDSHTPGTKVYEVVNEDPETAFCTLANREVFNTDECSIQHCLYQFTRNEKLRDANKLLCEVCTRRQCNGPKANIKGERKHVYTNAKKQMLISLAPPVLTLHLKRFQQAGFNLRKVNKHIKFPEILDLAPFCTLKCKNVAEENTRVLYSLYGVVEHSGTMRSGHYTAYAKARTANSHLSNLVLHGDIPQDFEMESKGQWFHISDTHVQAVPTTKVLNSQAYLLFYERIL

O=C(CCl)Nc1cc2c(cc1Cl)OCCO2
active: UCHL1 -1.2
inactive: OTUD6B -0.0652 | OTUD7B -0.567 | PRPF8 0.0189 | PSMD7 -0.149 | UCHL3 0.196 | UCHL5 -0.407 | USP10 -0.000247 | USP15 -0.202 | USP16 0.406

— the supplement of paper PMC11732987, “Enantioselective OTUD7B fragment discovery through chemoproteomics screening and high-throughput optimisation” (Communications Chemistry, 2025)
